Test results from ChEMBL document CHEMBL1961873, “Compounds: GSK PKIS; Assays: Nanosyn kinase panel” (2012).

biological target: Leukocyte tyrosine kinase receptor (Homo sapiens) (UniProt P29376); details: at 0.1 µM
Sequence (P29376 whole entry): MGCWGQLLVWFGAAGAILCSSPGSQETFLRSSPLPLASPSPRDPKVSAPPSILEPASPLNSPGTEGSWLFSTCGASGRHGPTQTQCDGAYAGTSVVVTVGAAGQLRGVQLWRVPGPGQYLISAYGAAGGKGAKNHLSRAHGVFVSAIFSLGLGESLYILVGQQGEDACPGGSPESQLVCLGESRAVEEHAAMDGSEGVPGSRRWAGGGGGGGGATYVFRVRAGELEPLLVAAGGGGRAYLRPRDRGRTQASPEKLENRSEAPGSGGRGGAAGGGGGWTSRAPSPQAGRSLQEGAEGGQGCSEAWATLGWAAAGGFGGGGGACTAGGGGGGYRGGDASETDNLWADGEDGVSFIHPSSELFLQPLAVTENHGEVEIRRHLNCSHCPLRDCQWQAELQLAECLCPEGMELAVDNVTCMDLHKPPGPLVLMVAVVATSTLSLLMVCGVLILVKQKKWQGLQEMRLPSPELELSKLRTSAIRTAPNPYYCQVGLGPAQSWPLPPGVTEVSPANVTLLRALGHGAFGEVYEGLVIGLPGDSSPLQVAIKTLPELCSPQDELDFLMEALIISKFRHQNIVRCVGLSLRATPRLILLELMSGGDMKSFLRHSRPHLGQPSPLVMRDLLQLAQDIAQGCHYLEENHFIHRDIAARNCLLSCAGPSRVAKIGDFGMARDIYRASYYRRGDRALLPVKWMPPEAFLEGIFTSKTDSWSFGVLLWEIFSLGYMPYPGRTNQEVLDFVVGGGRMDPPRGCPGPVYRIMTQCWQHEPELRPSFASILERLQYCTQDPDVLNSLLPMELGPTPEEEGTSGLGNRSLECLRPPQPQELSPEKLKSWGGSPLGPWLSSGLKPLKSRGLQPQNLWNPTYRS

Question: With `CNC(=O)c1cncc(/C=C/c2c(Cl)cccc2Cl)c1` as the compound, how does the inhibition read?
Answer: 3.47%

Question: How did the inhibition turn out when `Cc1nnc(-c2ccc(C)c(-c3ccc(C(=O)Nc4cccc(C#N)c4)cc3)c2)o1` was run?
Answer: 2.14%

Question: For `CN(C)c1cc2c(Nc3ccc4nc(Cc5ccccc5)[nH]c4c3)ncnc2cn1`, which inhibition is on record?
Answer: 6.47%

Question: With `Cc1cccc(-c2n[nH]cc2-c2ccc3ncccc3n2)n1` as the compound, how does the inhibition read?
Answer: 0.62%

Question: How did the inhibition turn out when `CS(=O)(=O)CCN(CC#N)Cc1ccc(-c2ccc3ncnc(Nc4ccc(OCc5cccc(F)c5)c(Cl)c4)c3c2)o1` was run?
Answer: 1.4%

Question: With `CCn1c(-c2nonc2N)nc2c(C#CC(C)(C)O)nc(OC[C@@H](N)c3ccccc3)cc21` as the compound, how does the inhibition read?
Answer: 0.55%

Question: For `CC(=O)Nc1cccc(C#Cc2cncnc2Nc2ccc(OCc3cccc(F)c3)c(Cl)c2)n1`, which inhibition is on record?
Answer: -0.61%

Question: Which inhibition does the source give for `CC1=C(C(=O)Nc2ccc3[nH]ncc3c2)C(c2ccc(Cl)c(Cl)c2)CC(=O)N1` (configuration not stated) here?
Answer: 1.06%

Question: With `O=C1Nc2ccc(C(=O)c3ccco3)cc2C1=Cc1cc(Cl)c(O)c(Cl)c1` as the compound, how does the inhibition read?
Answer: 9.03%

Question: How did the inhibition turn out when `CS(=O)(=O)Nc1ccc(N/C=C2\C(=O)Nc3ccccc32)cc1` was run?
Answer: 0.19%

Question: Which inhibition does the source give for `COc1cc2ncn(-c3cc(OCc4ccccc4Cl)c(C(N)=O)s3)c2cc1OC` here?
Answer: 1.19%

Question: With `Fc1cccc(COc2ccc(Nc3ncnc4sc(-c5cccs5)cc34)cc2Cl)c1` as the compound, how does the inhibition read?
Answer: -0.03%

Question: How did the inhibition turn out when `[O-][S+]1CCN(Cc2ccc(-c3ccc4ncnc(Nc5ccc(OCc6ccccc6)c(F)c5)c4c3)o2)CC1` was run?
Answer: 2.21%

Question: Which inhibition does the source give for `Cc1ccc(C(=O)NC2CCCCC2)cc1-c1ccc(C(=O)NCC2CC2)cc1` here?
Answer: 0.67%

Question: For `Cc1nn(C)c2cc(N(C)c3ccnc(Nc4cccc(S(N)(=O)=O)c4)n3)ccc12`, which inhibition is on record?
Answer: 5.42%

Question: Which inhibition does the source give for `CCN1CCC(CC(=O)Nc2n[nH]c3nc(-c4cccs4)c(Br)cc23)CC1` here?
Answer: 0.15%

Question: Which inhibition does the source give for `COc1ccc(-c2nn3ncccc3c2-c2ccnc(Nc3ccc(Cl)c(C(F)(F)F)c3)n2)cc1` here?
Answer: 2.25%
